Screening results: PubChem BioAssay, National Center for Advancing Translational Sciences (NCATS)
In the library only some 14% were active in any assay of this set; here they are far more common.
Pf growth 96h – Primary qHTS for delayed death inhibitors of the malarial parasite plastid, 96 hour incubation. P. falciparum luciferase reporter growth, 96 h. Potency, µM (highest dose often 28.7 µM), without a hit: top-dose activity change, negative = inhibition, most hits filed as inhibitors. 320,000 compounds, 6.9% hits. AID 504834, 2011; also: potency is read from the fitted curve at half-maximal effect
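Erythrocytes infected with luciferase-expressing P. falciparum were dispensed at 2% hematocrit and 0.05% parasitemia (final), then incubated with compounds 96 hours at 37 C in 5% CO2. Luminescence after detection reagent addition reported growth.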
Pf growth 48h – Primary qHTS for delayed death inhibitors of the malarial parasite plastid, 48 hour incubation | P. falciparum luciferase growth in erythrocytes, 48 h | Potency, µM (highest dose often 28.7 µM), inactives show at the top dose activity change, negative = inhibition, most hits filed as inhibitors | 310,000 compounds, 5.9% hits; also: potency is read from the fitted curve at half-maximal effect
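A one-generation exposure of luciferase-tagged malaria parasites in RPMI 1640/Albumax erythrocyte culture, 37 C and 5% CO2. Inhibition is inferred from decreased luminescence after adding detection reagent.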
LASV entry inh – qHTS for Inhibitors of binding or entry into cells for Lassa Virus; 300,000 compounds, 1.2% hits; Lassa virus pseudotype entry inhibition, cell reporter; Potency, µM (titrated, usually from 37.9 µM), inactives show top-dose activity change, negative = inhibition, usual class: inhibitors; AID 540256, 2011; calls by dose curve; tested in HEK293 cells; also: potency is read from the fitted curve at half-maximal effect; nearly all actives have a fitted effect of over 50% in size
HCV inh – qHTS Assay for Inhibitors of Hepatitis C Virus (HCV); AID 651820, 2012; Huh7.5.1 HCVcc-Cre infection, luciferase reporter, 44 h; Potency, µM (titrated, usually from 41.8 µM), inactives show top-dose activity change, negative = inhibition, most hits filed as inhibitors; 340,000 compounds, 3.4% hits; also: potency is read from the fitted curve at half-maximal effect
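Compounds are dispensed onto cells plated 4 h earlier at 1,000 per well, with HCVcc-Cre virus (about 0.5 moi) added next. Following 44 h of culture, luminescent signal is measured for 15 sec after 15 min with substrate at room temperature.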
HCMV antiviral – qHTS Assay for inhibitors of the human cytomegalovirus (HCMV). HFF cells, HCMV-luciferase reporter, 72 h; stronger effect = lower value. activity change, negative = inhibition, % at 57.5 µM. 410,000 compounds, 4.5% hits. AID 1259415, 2018; in the data active = activity change below about -60%; inconclusive = no clear call, values can overlap the other calls; inactive = above about -39%
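HFF cells seeded 16 h at 37C, treated with compounds, infected with luciferase-reporter HCMV at MOI 1 PFU/cell; luciferase read at 72 h post infection, normalized to buffer-only and Salinomycin controls.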
MARV entry inh – qHTS for inhibitors of binding or entry into cells for Marburg Virus; Marburg virus pseudotyped entry inhibition, cell reporter; Potency, µM (doses to about 37.8 µM), without a hit: at the top dose activity change, negative = inhibition, actives largely listed as inhibitors; AID 540276, 2011; 300,000 compounds, 1.8% hits; calls by dose curve; tested in HEK293 cells; also: potency is read from the fitted curve at half-maximal effect
Active calls of the source: *; ? = inconclusive; . = not tested or not shown; + = active, no number; [ ] = dose if it differs, or a comment. Unless noted, calls follow the shape of the dose curve; as a rule, active = well fitted inhibition curve with a large enough effect; inconclusive = small, poorly fitted or top-dose-only effect, or another doubt; inactive = no such curve, though single readings can be large or run the other way. % is scaled to controls: 0 for no effect and ±100 for the full control effect.

SMILES	Pf growth 96h	Pf growth 48h	LASV entry inh	HCV inh	HCMV antiviral	MARV entry inh
COC(=O)CCCC(=O)N1CCC(CO)(CCc2ccccc2)CC1	?	3%	4%[46.1 µM]	25%	60	?
CCOC(=O)c1cc(-c2ccc(C)cc2)n(CC(=O)Nc2ccc(OC)cc2OC)c1C	.	.	.	.	-30	?
CCCCCCc1ccc(-c2ncc(N)cn2)cc1	237%	297%	4%	5.6µM*	-3	-27%
COc1cc2c(cc1OC)CN(C(=O)CSc1nc(C)cc(C)c1C#N)CC2	6.6µM*	?	-18%	?	-32	?
Fc1ccc(CN(C2=NCCN2)c2c(Cl)cccc2Cl)cc1	.	.	?	.	.	18µM*
O=C(OC[C@H]1O[C@@H](OC(=O)c2cc(O)c(O)c(OC(=O)c3cc(O)c(O)c(O)c3)c2)[C@H](OC(=O)c2cc(O)c(O)c(OC(=O)c3cc(O)c(O)c(O)c3)c2)[C@@H](OC(=O)c2cc(O)c(O)c(OC(=O)c3cc(O)c(O)c(O)c3)c2)[C@@H]1OC(=O)c1cc(O)c(O)c(OC(=O)c2cc(O)c(O)c(O)c2)c1)c1cc(O)c(O)c(OC(=O)c2cc(O)c(O)c(O)c2)c1	9.3µM*	?	.	11µM*	.	.
COC(=O)c1ccc(Nc2ncnc3c2cnn3C)cc1	.	.	8%[46.1 µM]	.	19	.
CC(C)(C)c1cc(C(=O)NNc2cc(C(F)(F)F)ccc2Cl)n(Cc2ccccc2)n1	12µM*	13µM*	?	?	-90*	?
CN(Cc1cccc(F)c1)CC(O)COCc1ccccc1Cl (centres undefined)	?	-12%	-5%[46.1 µM]	10%	12	9%[46.1 µM]
Cc1cc(C)c2cc(CN(CCO)C(=O)Nc3ccc(F)cc3)c(=O)[nH]c2c1	?	?	15%	1%	26	?
CCCOc1ccc(C(=O)NNC(=S)NC(=O)CC)cc1	15µM*	?	15µM*	?	-62*	?
CCOc1cc2c3c(c1)C(C)CC(C)(C)N3C(=O)C2=O (centres undefined)	0.83µM*	?	-19%[14.3 µM]	.	-36	?
Cc1ccc2[nH]c3c(c2c1)CCC[C@H]3C(N)=O	.	.	.	.	.	5%
COC(=O)CCC(=O)OC1(C)C(=O)C=C2C=C(C3CC3)N(CCc3ccccn3)C=C2C1=O (centres undefined)	?	24%	.	7%	-11	.
COc1ccc(CC(=O)O/N=C(\N)Cc2cccc3ccccc23)cc1OC	278%	10µM*	0%	12%	23	10%
O=C1C(=O)c2ccccc2C(O)=C1CCCCl	1.9µM*	0.83µM*	.	?	.	.
O=C(c1ccco1)N1CCN(C(=O)c2cc3sccc3n2Cc2ccccc2)CC1	-14%	12µM*	?	-27%	-71*	-6%
O=C(CSc1nc2ccccc2n1-c1ccccc1)Nc1ncc(Cl)cc1Cl	10µM*	?	2.5µM*	?	?	1.1µM*
CCOc1ccc(NC(=S)NC(=O)/C=C/c2ccco2)cc1	12µM*	-22%	-8%	?	108	?
Cc1ccccc1/C=N/Nc1nc2ccccc2[nH]1	-35%	?	?	-24%	-10	-27%[46.1 µM]
CCCCCc1nn2cc(-c3ccccc3)nc2s1	.	.	?	.	25	6%[46.1 µM]
Cc1sc(NC(=O)c2ccco2)c(C(c2ccc(F)cc2)N2CCN(C)CC2)c1C (centres undefined)	?	?	?	-17%	.	6.3µM*
CCc1ccc(NC(=O)C(C)OC(=O)c2c(C)nn(Cc3ccccc3)c2Cl)cc1 (centres undefined)	?	11%	?	11µM*	-24	-23%[46.1 µM]
Cc1ccc(CNC(=O)CSc2nc3ccccc3nc2Cc2ccc(C)cc2)cc1	.	.	27%[46.1 µM]	.	7	.
Cc1ccc(NC(=O)Cn2c(=O)n(Cc3nc(C)no3)c(=O)c3cc4c(cc32)OCO4)cc1	.	.	11%[46.1 µM]	.	-4	.
SMILES	Pf growth 96h	Pf growth 48h	LASV entry inh	HCV inh	HCMV antiviral	MARV entry inh
COc1ccc(C(=O)NNc2ncnc3c2cnn3-c2cccc(Cl)c2)cc1OC	.	.	?	.	-86*	.
CC(=O)Nc1ccc(Nc2nc3ccccc3nc2NS(=O)(=O)c2ccc(Cl)c([N+](=O)[O-])c2)cc1	.	.	?	35%	-1	0%
Cc1ccc(-c2nnc(SCC(=O)N/N=C/c3c(C)nn(-c4ccccc4)c3C)n2-c2ccccc2)cc1	4%	6%	?	11µM*	-27	?
CC(C)CC(C(=O)NC1CCCCC1)N(Cc1cccs1)C(=O)c1snc(C(N)=O)c1N (centres undefined)	?	?	.	13µM*	?	.
CC(C(=O)NCc1ccccc1)n1c(CSCCOc2ccccc2)nc2ccccc21 (centres undefined)	.	.	.	.	16	.
O=S(=O)(NCCCN1CCOCC1)c1ccc2c(c1)OCCO2	10µM*	18%	1%	8%	-40	?
CCOc1ccc(-c2cc(C(=O)OC)nc3c2c(=O)n(C)c(=O)n3C)cc1	14%	12%	-1%[46.1 µM]	-2%	-11	2%[46.1 µM]
CCCCCC(=O)N(O)C1CC(=O)N(c2ccccc2)C1=O (centres undefined)	?	10µM*	-17%	10%	98	-7%
C/C(=N\NC(=O)Cc1ccccc1Cl)c1cccnc1	1.7µM*	?	23%[46.1 µM]	2%	-15	-20%[46.1 µM]
O=C1CCCN2N=C(SCC(=O)Nc3ccc(Cl)cc3)SC2=N1	10µM*	-13%	?	2%	-35	0%[46.1 µM]
Cc1ccc(S(=O)(=O)N2CCN(C(=O)c3ccc(S(=O)(=O)N4CCCC4)cc3)CC2)cc1	7.4µM*	?	.	3%	11	.
CCOc1ccc(S(=O)(=O)n2cc(F)c(=O)[nH]c2=O)cc1	13µM*	?	18%[46.1 µM]	21%	2	-9%[46.1 µM]
O=C(O)c1ccc(CN2CCCCC2)o1	?	5%	16%	14%	-68*	1%
CC(C)(C)NC(=S)N/N=C\c1ccc(-c2ccc([N+](=O)[O-])cc2)o1	3.7µM*	?	-22%	-19%	59	-5%[46.1 µM]
CN1CCN(C2=C(Cl)C(=O)N(C3CCCCC3)C2=O)CC1	-25%	-10%	1%	?	-95*	17%
CN(C)c1ccc(/C=C/C(=O)c2ccccc2)cc1[N+](=O)[O-]	9.3µM*	106%	-1%	53%	2	?
CCOC(=O)c1ccc(NC(=O)C2=C(C)C(=O)OC23CCN(C(C)=O)CC3)cc1	.	.	-9%[46.1 µM]	.	?	.
CCOC(=O)c1cnc2ccc(Cl)cc2c1N1CCN(C)CC1	.	-10%	12%	-8%	14	-15%
COc1ccc(C2NC(=O)N(C)C3=C2C(=O)N(c2ccccc2)C3)cc1 (centres undefined)	.	.	9%[46.1 µM]	.	3	-1%[46.1 µM]
CCCCNc1c(N)n(CC(C)C)c(=O)[nH]c1=O	5%	15µM*	.	7%	4	.
O=C(NCCCN1CCCC1=O)c1ccc([N+](=O)[O-])s1	?	10µM*	3%	4%	3	-5%
